“And” between values parts separate entries of the source, which are not always exact repeats. Identical values can stand only once. Inconclusive results are not listed. The source made the active and inactive calls. Unless noted, the call rests on the fitted dose curve; in most records, active means well fitted curve in either direction with a large enough effect (not every such curve was filed as active); inconclusive means small, poorly fitted or top-dose-only effect, or another doubt; inactive means flat fitted curve, though single readings scatter.
Legend:
[1] = target: Lysosomal acid glucosylceramidase (Homo sapiens) (UniProt P04062); experiment: Glucocerebrosidase-p2 (AID 348; in the data active means potency below about 10 µM; further: potency means the concentration at half of the fitted maximal effect); conditions: purified GBA, blue fluorogenic substrate, 40 min
Lysosomal acid glucosylceramidase (Homo sapiens), sequence (P04062 whole entry, looked up): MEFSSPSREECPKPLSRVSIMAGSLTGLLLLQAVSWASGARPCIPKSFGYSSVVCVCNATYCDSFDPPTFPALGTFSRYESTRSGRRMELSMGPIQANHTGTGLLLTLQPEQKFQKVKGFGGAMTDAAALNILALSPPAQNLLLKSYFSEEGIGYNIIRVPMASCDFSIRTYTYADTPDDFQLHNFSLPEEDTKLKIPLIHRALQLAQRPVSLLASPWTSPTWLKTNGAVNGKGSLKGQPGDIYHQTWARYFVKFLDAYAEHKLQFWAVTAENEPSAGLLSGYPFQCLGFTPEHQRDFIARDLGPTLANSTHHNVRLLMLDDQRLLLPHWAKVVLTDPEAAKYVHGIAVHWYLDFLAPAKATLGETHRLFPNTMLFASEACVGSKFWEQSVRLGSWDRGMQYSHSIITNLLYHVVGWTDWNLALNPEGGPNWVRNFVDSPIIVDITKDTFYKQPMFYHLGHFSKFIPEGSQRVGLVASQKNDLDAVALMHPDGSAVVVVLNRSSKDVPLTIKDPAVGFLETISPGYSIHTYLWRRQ
Outline: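 Compounds titrated from 0.6 nM upwards against 0.2 nM enzyme in pH 5.9 citric acid/KH2PO4, taurocholate, tween-20; blue fluorogenic substrate 80 uM, 40 min room temperature, stopped and read Ex 365/Em 440 for AC50.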

[2] = Stat Signaling Pathway (AID 446); conditions: ME-180 SIE beta-lactamase reporter, IL-6 stimulated, 5 h;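 further: ME-180 cervical cancer cells given 40 pM IL-6 alongside compound; SIE-controlled beta-lactamase reporter measured as 460/530 nm FRET emission ratio; on the % scale 0 is the no-effect control and ±100 the full control effect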
Outline: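 IL-6/STAT signaling read in ME-180 cells via an SIE beta-lactamase reporter. Stimulus was 40 pM IL-6 (its AC50) for 5 hrs, so both activation and inhibition register.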

[3] = target: Glucocorticoid receptor (Homo sapiens) (UniProt P04150); experiment: GR-EFC Redistribution (AID 451; calls by dose curve; further: potency means the concentration at half of the fitted maximal effect); conditions: CHO-K1 GR-EFC translocation, beta-gal luminescence, 2 h
Glucocorticoid receptor (Homo sapiens), sequence (P04150 whole entry, looked up, the tested form may be a part): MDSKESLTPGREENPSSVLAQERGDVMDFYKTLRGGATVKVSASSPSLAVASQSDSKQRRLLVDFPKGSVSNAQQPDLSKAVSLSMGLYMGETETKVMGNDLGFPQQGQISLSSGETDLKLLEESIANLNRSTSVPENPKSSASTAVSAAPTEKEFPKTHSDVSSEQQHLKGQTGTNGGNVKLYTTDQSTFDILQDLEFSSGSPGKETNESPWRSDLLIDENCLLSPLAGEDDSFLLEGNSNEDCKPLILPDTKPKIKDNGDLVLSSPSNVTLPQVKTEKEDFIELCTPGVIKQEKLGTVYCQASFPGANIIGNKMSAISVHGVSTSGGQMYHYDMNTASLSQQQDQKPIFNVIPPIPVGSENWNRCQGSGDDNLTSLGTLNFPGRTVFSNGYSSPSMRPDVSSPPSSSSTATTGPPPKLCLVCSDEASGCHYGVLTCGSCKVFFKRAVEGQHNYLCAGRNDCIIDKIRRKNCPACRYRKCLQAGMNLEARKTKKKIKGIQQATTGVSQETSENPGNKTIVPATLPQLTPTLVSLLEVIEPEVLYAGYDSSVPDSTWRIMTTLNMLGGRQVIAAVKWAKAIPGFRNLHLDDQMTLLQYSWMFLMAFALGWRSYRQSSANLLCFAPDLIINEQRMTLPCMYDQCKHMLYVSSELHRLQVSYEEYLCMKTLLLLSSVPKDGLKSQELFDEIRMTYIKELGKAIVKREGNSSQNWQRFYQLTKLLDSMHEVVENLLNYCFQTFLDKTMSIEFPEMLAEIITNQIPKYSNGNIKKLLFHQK
Outline: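 Translocation of GR-ED fusion to nuclear EA restores b-gal, read by luminescence after 1 h room-temperature detection. Engineered CHO-K1 biosensor cells, 1,000/well, exposed 2 h at 37 C to titrations up to 46 uM final.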

[4] = target: Mitogen-activated protein kinase 10 (Mus musculus) (UniProt Q61831); experiment: JNK3 AlphaScreen Assay (AID 530); conditions: JNK3 lysate, c-Jun phosphorylation; series mostly up to 57.1 µM;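 further: kinase came from lysate of stimulated human HepG2 cells; signal reports phosphorylation of biotinylated GST-cJun 1-79 at Ser73 with 10 µM ATP; on the % scale 0 is the no-effect control and ±100 the full control effect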
Outline: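 Room-temperature AlphaScreen kinase assay; pre-activated HepG2 lysate as JNK3 source, biotin-GST-cJun(1-79) substrate, 10 uM ATP, compound 15 min preincubation.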

[5] = target: 3',5'-cyclic-AMP phosphodiesterase 4B (Homo sapiens) (UniProt Q07343); experiment: qHTS Assay for Inhibitors of PDE-IV (AID 607; active means well fitted activation curve with a large enough effect in the main read-out, with a control signal flat, not every such curve was filed as active; further: % of control where 0% means no effect); conditions: HEK293 ACTOne CNG channel cells, membrane potential fluorescence; series mostly up to 22.9 µM
3',5'-cyclic-AMP phosphodiesterase 4B (Homo sapiens), sequence (Q07343 whole entry, looked up): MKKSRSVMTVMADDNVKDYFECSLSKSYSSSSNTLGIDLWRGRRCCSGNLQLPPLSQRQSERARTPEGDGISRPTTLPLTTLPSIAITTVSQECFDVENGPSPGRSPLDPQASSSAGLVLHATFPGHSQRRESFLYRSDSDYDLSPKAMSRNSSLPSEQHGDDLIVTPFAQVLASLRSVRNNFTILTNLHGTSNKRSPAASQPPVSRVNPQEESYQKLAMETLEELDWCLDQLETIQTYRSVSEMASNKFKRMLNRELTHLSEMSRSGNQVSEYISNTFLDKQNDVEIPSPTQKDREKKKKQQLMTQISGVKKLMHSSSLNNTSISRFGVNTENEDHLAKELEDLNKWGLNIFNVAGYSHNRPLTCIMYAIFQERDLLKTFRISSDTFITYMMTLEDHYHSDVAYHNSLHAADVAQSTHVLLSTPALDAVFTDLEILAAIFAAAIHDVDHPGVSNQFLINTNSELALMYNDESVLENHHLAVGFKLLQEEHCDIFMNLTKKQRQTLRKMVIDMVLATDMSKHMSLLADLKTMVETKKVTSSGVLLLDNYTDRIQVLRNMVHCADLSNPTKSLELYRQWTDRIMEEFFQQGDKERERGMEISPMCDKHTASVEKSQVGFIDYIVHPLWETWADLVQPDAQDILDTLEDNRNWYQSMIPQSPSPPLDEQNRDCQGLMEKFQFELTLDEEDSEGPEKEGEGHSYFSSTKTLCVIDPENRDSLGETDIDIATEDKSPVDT
Outline: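 Live HEK293 cells with a modified cyclic nucleotide-gated (CNG) channel report intracellular cAMP via membrane-potential dye fluorescence (ex 535/em 590 nm). Endogenous PDE-IV was targeted. Compounds were tested at up to 22.9 uM final; RO 20-1724 100 uM served as control.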

[6] = qHTS Assay for Lipid Storage Modulators (AID 1519; calls by dose curve); conditions: Drosophila S3 cells, BODIPY lipid droplet/cell ratio, laser cytometry, cells loaded with oleic acid
Outline: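 Cells seeded at 5,000 per well were treated with compounds over a concentration series and loaded with oleic acid (400 uM, as added). Lipid droplet fluorescence (488 nm excitation, 500-530 nm channel) was read by laser-scanning cytometry and normalized to 20 uM Triacsin C.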

[7] = AP1 Signaling Pathway (AID 357); conditions: ME-180 (cervical carcinoma) AP-1-bla reporter, EGF-induced, beta-lactamase ratio, 5 h;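 further: ME-180 reporter cells stimulated with EGF at its EC50 level; on the % scale 0 is the no-effect control and ±100 the full control effect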
Outline: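 AP-1-bla ME-180 cells, Opti-MEM + 0.5% dialyzed FBS, plated overnight 37 °C. Cpd titration + EC50 EGF, 5 h 37 °C. CCF4 2.5 h RT; ex 405, em 460/530 ratio → %activity, AC50.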

[8] = target: Cytochrome P450 1A2 (Homo sapiens) (UniProt P05177); experiment: p450-cyp1a2 (AID 410; calls by dose curve; further: potency means the concentration at half of the fitted maximal effect;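 on activity change, negative = inhibition: -100% = full effect of reference inhibitor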); conditions: recombinant CYP1A2, luciferin-ME demethylation, luminescence; series mostly up to 57 µM
Cytochrome P450 1A2 (Homo sapiens), sequence (P05177 whole entry, looked up): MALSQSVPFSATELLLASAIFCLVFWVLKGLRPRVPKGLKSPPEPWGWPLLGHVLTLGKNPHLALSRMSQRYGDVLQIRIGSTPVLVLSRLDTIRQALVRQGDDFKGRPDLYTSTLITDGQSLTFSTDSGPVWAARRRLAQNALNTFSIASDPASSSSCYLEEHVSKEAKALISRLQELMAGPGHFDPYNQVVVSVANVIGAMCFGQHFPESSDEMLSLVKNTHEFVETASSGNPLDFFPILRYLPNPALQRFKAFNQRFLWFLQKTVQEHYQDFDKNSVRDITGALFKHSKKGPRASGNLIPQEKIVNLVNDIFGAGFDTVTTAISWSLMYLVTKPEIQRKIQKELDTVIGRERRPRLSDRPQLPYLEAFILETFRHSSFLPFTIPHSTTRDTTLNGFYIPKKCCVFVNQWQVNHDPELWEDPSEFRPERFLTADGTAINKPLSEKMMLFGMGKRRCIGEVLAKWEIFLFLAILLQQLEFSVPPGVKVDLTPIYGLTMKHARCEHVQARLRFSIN
Outline: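 Inhibition was calculated relative to 57 uM furafylline (full inhibition). The reaction used human CYP1A2 at 20nM with Luciferin-ME at its Km, 100uM, driven by an NADPH-regenerating system for 60 min at room temperature.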

[9] = NFAT Signaling Pathway (AID 444); conditions: Jurkat NFAT-bla M1, carbachol, beta-lactamase ratio, 5 h;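 further: carbachol stimulus at about its EC50 of 1 µM final; on the % scale 0 is the no-effect control and ±100 the full control effect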
Outline: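 Read-out: CCF4 FRET ratio (460 nm/530 nm) after 1 h RT dye loading, used for %activity and AC50 from titration series. Cells: Jurkat NFAT-β-lactamase/M1 line, treated with compound plus 1 uM carbachol for 5 h, 37 °C.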

[10] = target: Glucocorticoid receptor (Homo sapiens) (UniProt P04150); experiment: GR-GFP Redistribution (AID 450;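 active means compounds whose dose series gives a full or clear partial fitted curve of increased nuclear translocation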; further: potency means the concentration at half of the fitted maximal effect); conditions: U2OS GR-GFP nuclear translocation, laser cytometry, 2 h
[11] = target: Ubiquitin carboxyl-terminal hydrolase 1 (Homo sapiens) (UniProt O94782); experiment: Inhibitors of USP1/UAF1: Pilot qHTS (AID 504865; active means well fitted curve in the direction sought with a large enough effect; an effect the other way counts as inactive or inconclusive;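 further: rhodamine fluorescence freed from ubiquitin-rhodamine substrate followed over time; top concentration of the series differs between compounds; on the % scale 0 is the no-effect control and ±100 the full control effect; nearly all actives have a fitted effect of over 35% in size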); conditions: purified USP1/UAF1, Ub-rhodamine cleavage fluorescence; series mostly up to 54.9 µM
Ubiquitin carboxyl-terminal hydrolase 1 (Homo sapiens), sequence (O94782 whole entry, looked up): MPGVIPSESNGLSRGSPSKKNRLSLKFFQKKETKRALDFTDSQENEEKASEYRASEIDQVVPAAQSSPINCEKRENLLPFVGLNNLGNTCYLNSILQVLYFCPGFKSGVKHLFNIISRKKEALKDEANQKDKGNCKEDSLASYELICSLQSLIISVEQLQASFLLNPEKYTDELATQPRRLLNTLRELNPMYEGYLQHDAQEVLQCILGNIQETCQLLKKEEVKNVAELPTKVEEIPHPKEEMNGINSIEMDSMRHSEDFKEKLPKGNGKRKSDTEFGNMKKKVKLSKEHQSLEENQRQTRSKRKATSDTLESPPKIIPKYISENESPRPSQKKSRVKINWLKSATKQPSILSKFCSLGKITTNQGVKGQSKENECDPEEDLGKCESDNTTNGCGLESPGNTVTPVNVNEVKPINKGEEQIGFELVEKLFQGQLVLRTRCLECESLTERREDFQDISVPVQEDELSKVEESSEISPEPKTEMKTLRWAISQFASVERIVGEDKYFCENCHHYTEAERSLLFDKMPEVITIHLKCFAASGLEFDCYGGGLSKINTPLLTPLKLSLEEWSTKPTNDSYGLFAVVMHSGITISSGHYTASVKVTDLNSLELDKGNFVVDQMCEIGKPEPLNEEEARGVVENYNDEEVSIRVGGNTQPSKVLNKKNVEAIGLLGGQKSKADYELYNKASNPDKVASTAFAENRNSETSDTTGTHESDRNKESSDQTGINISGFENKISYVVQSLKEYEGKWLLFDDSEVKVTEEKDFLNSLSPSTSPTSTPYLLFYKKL
Outline: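 USP1/UAF1 complex (1nM) preincubated with compound 15 min at room temperature, then Ub-Rho substrate (150nM final) added. Fluorescence read kinetically at 480/540 nm, 6 reads every 60 seconds. Buffer: 50mM HEPES pH 7.8, 0.5mM EDTA, 0.1 mg/ml BSA, 1mM TCEP, 0.01% Tween-20.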

[12] = target: Guanine nucleotide-binding protein G(i) subunit alpha-1 (Homo sapiens) (UniProt P63096); experiment: qHTS Assay for Inhibitors of RGS12 GoLoco Motif Activity (Green Fluorophore) (AID 879; active means well fitted curve in the direction sought with a large enough effect; an effect the other way counts as inactive or inconclusive;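 further: 0% = labeled peptide with Gαi1 and full inhibition = labeled peptide alone without protein; negative values mean loss of peptide binding seen as reduced polarization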); conditions: Galphai1/FITC-RGS12 GoLoco peptide, fluorescence polarization; series mostly up to 57.1 µM
Guanine nucleotide-binding protein G(i) subunit alpha-1 (Homo sapiens), sequence (P63096 whole entry, looked up): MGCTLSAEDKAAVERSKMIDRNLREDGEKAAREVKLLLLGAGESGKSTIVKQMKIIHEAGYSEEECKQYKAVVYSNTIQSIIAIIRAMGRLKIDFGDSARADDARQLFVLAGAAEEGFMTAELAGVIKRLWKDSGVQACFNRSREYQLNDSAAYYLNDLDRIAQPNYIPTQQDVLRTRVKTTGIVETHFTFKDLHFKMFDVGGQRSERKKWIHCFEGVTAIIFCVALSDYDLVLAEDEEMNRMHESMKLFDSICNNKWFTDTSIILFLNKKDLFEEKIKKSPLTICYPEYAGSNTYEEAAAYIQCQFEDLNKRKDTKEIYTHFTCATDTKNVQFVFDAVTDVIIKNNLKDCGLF
Outline: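 Fluorescence polarization assay: 50 nM Gαi1 with 10 nM FITC-labeled RGS12 GoLoco peptide in 10 mM Tris pH 7.5, 150 mM NaCl, 0.1 mM GDP, 0.05% NP40, 10 min at room temperature with compound.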

[13] = target: Pyruvate kinase (Leishmania mexicana) (UniProt Q27686); experiment: qHTS Validation Assay for Inhibitors of Leishmania Mexicana Pyruvate Kinase (AID 945; active means well fitted curve in the direction sought with a large enough effect; an effect the other way counts as inactive or inconclusive;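 further: 0% = DMSO only neutral control wells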); conditions: purified L. mexicana pyruvate kinase, enzyme activity, E451W mutant enzyme; series mostly up to 57.5 µM
Pyruvate kinase (Leishmania mexicana), sequence (Q27686 2-499 E452W): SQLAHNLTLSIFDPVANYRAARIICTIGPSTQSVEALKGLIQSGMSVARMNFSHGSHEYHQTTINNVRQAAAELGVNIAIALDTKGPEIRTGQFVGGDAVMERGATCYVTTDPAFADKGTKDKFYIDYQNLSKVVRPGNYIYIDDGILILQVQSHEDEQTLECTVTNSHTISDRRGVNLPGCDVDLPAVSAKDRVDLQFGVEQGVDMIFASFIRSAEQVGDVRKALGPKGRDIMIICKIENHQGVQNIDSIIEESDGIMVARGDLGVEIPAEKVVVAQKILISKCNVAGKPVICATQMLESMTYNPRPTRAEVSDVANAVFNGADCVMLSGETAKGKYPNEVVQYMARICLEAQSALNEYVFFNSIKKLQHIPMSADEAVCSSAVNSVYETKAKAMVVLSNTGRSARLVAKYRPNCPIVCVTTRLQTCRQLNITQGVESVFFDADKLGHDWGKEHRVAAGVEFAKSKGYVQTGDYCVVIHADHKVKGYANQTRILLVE
Outline: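 Eight-point qHTS titrations; enzyme 0.2 nM LmPYK (E451W mutant); substrates 0.5 mM PEP, 0.1 mM ADP; 7 mM MgCl2; 1 h room temperature; PKLight luminescence normalized to neutral control.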

[14] = target: Alpha-galactosidase A (Homo sapiens) (UniProt P06280); experiment: Counterscreen for Glucocerebrosidase Inhibitors: qHTS Assay for Human alpha-Galactosidase at pH 4.5 (AID 992; active means well fitted curve in the direction sought with a large enough effect; an effect the other way counts as inactive or inconclusive; further: 0% is about no effect); conditions: purified enzyme, fluorogenic substrate; series mostly up to 76.9 µM
Alpha-galactosidase A (Homo sapiens), sequence (P06280 whole entry, looked up): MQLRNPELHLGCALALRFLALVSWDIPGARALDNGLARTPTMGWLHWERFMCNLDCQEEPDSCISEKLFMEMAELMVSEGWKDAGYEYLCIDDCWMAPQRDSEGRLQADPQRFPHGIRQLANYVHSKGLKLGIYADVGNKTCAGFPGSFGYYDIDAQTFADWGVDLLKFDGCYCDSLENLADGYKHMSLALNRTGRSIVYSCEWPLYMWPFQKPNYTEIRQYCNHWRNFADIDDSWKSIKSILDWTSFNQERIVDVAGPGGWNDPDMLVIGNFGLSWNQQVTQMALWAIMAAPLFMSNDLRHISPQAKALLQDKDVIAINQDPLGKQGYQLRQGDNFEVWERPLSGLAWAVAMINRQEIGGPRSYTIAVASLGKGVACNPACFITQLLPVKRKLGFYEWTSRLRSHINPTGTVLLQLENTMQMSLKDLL
Outline: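 Read-out is 4-methylumbelliferone fluorescence (365 nm excitation, 440 nm emission) after a pH 10 NaOH/glycine stop. Reactions held 2 nM enzyme and 80 uM substrate at pH 4.5 for 20 min at room temperature.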

[15] = target: alpha-glucosidase (Oryza sativa, rice) (UniProt Q653V4); experiment: Counterscreen for Glucocerebrosidase Inhibitors: qHTS Assay for Rice alpha-Glucosidase at pH 5.0 (AID 997; active means well fitted curve in the direction sought with a large enough effect; an effect the other way counts as inactive or inconclusive;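 further: 0% = full activity with enzyme and -100% = basal without enzyme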); conditions: rice alpha-glucosidase enzyme activity; series mostly up to 76.9 µM
Outline: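 Rice alpha-glucosidase (4 nM final) with 400 uM 4-methylumbelliferyl-alpha-D-glucopyranoside in citrate buffer pH 5.0, 20 min at room temperature, stopped at pH 10; fluorescence 365/440 nm, compounds 0.7 nM–77 uM, AC50 from Hill fits.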

[16] = qHTS profiling for inhibitors of Plasmodium falciparum proliferation (AID 504749; active means well fitted curve in the direction sought with a large enough effect; an effect the other way counts as inactive or inconclusive;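 further: 0% = DMSO vehicle and full inhibition = artemisinin control; nearly all actives have a fitted effect of over 60% in size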); conditions: P. falciparum in erythrocytes, SYBR Green DNA, 72 h, at 28.7 µM (top of the series)
Outline: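 Three-day growth assay of blood-stage parasites in erythrocytes (0.3% parasitemia, 2.5% hematocrit) at 37 C, 5% CO2, quantified by SYBR Green DNA staining after overnight detergent lysis.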

[17] = measured here: cell count channel max response
[18] = measured here: lipid channel max response

O=C(c1cc(C(F)(F)F)cc(C(F)(F)F)c1)N1CCC2(CCCN(c3ccncc3)C2)CC1
inactive: Potency [1] > 11.4 µM | activity, negative = inhibition ([2]; at 7.69 µM (top of the series) unless noted) 16.9% | Potency [3] > 46 µM | Potency [4] | Potency [5] | activity change, negative = inhibition ([6]; at 57.5 µM (top of the series)) 5.04%
8.86%: max response [6, 17]
16%: max response [6, 18]

O=C(C1CCCCC1)N1CC(=O)N2CCc3ccccc3[C@@H]2C1
inactive: activity change, negative = inhibition ([7]; at 17.2 µM (top of the series)) 6.31% | activity change, negative = inhibition ([7]; at 38 µM (top of the series)) -5.21% | activity change, negative = inhibition ([9]; at 17.2 µM (top of the series)) 3.18% | activity change, negative = inhibition ([9]; at 38 µM (top of the series)) -8.74% | activity, negative = inhibition ([2]; at 17.2 µM (top of the series)) -1.88% | activity, negative = inhibition ([2]; at 38 µM (top of the series)) -0.96% | Potency [10] > 46 µM and > 20.6 µM | Potency [3] > 46 µM and > 20.6 µM | Potency [4] | Potency [5] | activity change, negative = inhibition ([6]; at 25.7 µM (top of the series)) 1.99% | Potency [11]
8.95%: max response [6, 18]
active: Potency [8] 12.6 µM and 10 µM
3.5%: max response [6, 17]

N#CCCn1c(=O)c(-c2cccs2)nc2cnc(N3CCNCC3)nc21
9.49%: max response [6, 18]
5.4%: max response [6, 17]
inactive: Potency [1] > 11.4 µM | Potency [10] > 9.22 µM | Potency [3] > 46 µM | Potency [4] | Potency [5] | activity change, negative = inhibition ([6]; at 57.5 µM (top of the series)) -0.055%

CCCN(CCC)C(=O)[C@@H](CCC(=O)O)NC(=O)c1ccccc1
4.96%: max response [6, 18]
inactive: activity change, negative = inhibition ([7]; at 17.2 µM (top of the series)) 0.378% | activity change, negative = inhibition ([7]; at 38 µM (top of the series)) -3.39% | Potency [8] | activity change, negative = inhibition ([9]; at 17.2 µM (top of the series)) -4.73% | activity change, negative = inhibition ([9]; at 38 µM (top of the series)) -3.22% | activity, negative = inhibition ([2]; at 17.2 µM (top of the series)) -4.56% | activity, negative = inhibition ([2]; at 38 µM (top of the series)) -1.87% | Potency [10] > 46 µM and > 20.6 µM | Potency [3] > 46 µM and > 20.6 µM | Potency [4] | Potency [5] | Potency [12] | outcome [13] | outcome [14] | outcome [15] | activity change, negative = inhibition ([6]; at 25.7 µM (top of the series)) 0.554% | Potency [11] | activity, negative = inhibition ([16]; parasite line A) 5.79% | activity, negative = inhibition ([16]; parasite line B) 7.29%
5.84%: max response [6, 17]

C[C@@]12CC[C@@H]3c4ccc(O)cc4CC[C@H]3[C@H]1CC[C@H]2O
inactive: activity change, negative = inhibition ([7]; at 17.2 µM (top of the series)) -5.6% | activity change, negative = inhibition ([7]; at 38 µM (top of the series)) -13.9% | activity change, negative = inhibition ([9]; at 17.2 µM (top of the series)) -19.1% | activity change, negative = inhibition ([9]; at 38 µM (top of the series)) -4.36% | activity, negative = inhibition ([2]; at 17.2 µM (top of the series)) -28.8% | activity, negative = inhibition ([2]; at 38 µM (top of the series)) -19.1% | Potency [10] > 46 µM and > 20.6 µM | Potency [3] > 46 µM and > 20.6 µM | Potency [4] | Potency [5] | activity change, negative = inhibition ([6]; at 25.7 µM (top of the series)) -0.875% | Potency [11]
-11.7%: max response [6, 17]
-11.1%: max response [6, 18]
active: Potency [8] 10 µM and 5.01 µM

CC[C@]1(C)CC(=O)NC1=O
inactive: activity change, negative = inhibition ([7]; at 17.2 µM (top of the series)) 1.25% | activity change, negative = inhibition ([7]; at 38 µM (top of the series)) 0.0779% | Potency [8] | activity change, negative = inhibition ([9]; at 17.2 µM (top of the series)) 5.72% | activity change, negative = inhibition ([9]; at 38 µM (top of the series)) 0.552% | activity, negative = inhibition ([2]; at 17.2 µM (top of the series)) 2.02% | activity, negative = inhibition ([2]; at 38 µM (top of the series)) 10.7% | Potency [10] > 46 µM and > 20.6 µM | Potency [3] > 46 µM and > 20.6 µM | Potency [4] | Potency [5] | Potency [12] | outcome [13] | outcome [14] | outcome [15] | activity change, negative = inhibition ([6]; at 25.7 µM (top of the series)) 0.986% | Potency [11] | activity, negative = inhibition ([16]; parasite line A) 10.6% | activity, negative = inhibition ([16]; parasite line B) 5.48%
7.01%: max response [6, 18]
2.27%: max response [6, 17]
